Source: PubChem BioAssay AID1159580 (chemical genetic matrix, 2015)
The whole screen tested about 5,500 compounds, of which about 2,000 (36%) were called active. Another 18% or so got no clear call; they are omitted. Some of the results follow. A number with no mark means an inactive call. Cut-off read from the data, not from the text of the source: active = normalized growth mostly below about 0.91 (no sharp cut-off); inconclusive = no clear call, values can overlap the other calls; inactive = mostly above about 0.92.

Experiment: chemical genetic growth profiling, strain panel (AID 1159580);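 note: tested at 20 µM; growth read once vehicle control cultures reached saturation at 30 °C; 1 = growth at the plate median or of vehicle wells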
Conditions: growth OD

In the case of `CC(=O)O.CC(=O)O.[Cd]`, the normalized growth (S. cerevisiae deletion strains, locus YJR043C, strain POL32, stronger effect = lower value) is reported as 0.298 (active), the normalized growth (S. cerevisiae deletion strains, locus YJR075W, strain HOC1, stronger effect = lower value) is reported as 0.202 (active) and the normalized growth (S. cerevisiae deletion strains, locus YKL009W, strain mrt4, stronger effect = lower value) is reported as 0.639 (active). For the same compound, the normalized growth (S. cerevisiae deletion strains, locus YKL068W, stronger effect = lower value) was 0.651 (active), the normalized growth (S. cerevisiae deletion strains, locus YKL085W, strain MDH1 (second series), stronger effect = lower value) was 0.372 (active) and the normalized growth (S. cerevisiae deletion strains, locus YKL085W, strain MDH1, stronger effect = lower value) was 0.372 (active). The normalized growth (S. cerevisiae deletion strains, locus YKL160W, strain elf1, stronger effect = lower value) was 0.533 (active), the normalized growth (S. cerevisiae deletion strains, locus YKL190W, strain CNB1, stronger effect = lower value) was 0.125 (active) and the normalized growth (S. cerevisiae deletion strains, locus YKR001C, strain vps1, stronger effect = lower value) was 0.12 (active). For the same compound, the normalized growth (S. cerevisiae deletion strains, locus YKR026C, strain gcn3, stronger effect = lower value) was 0.82 (active), the normalized growth (S. cerevisiae deletion strains, locus YKR091W, strain srl3, stronger effect = lower value) was 0.793 (active) and the normalized growth (S. cerevisiae deletion strains, locus YLL001W, strain dnm1, stronger effect = lower value) was 0.68 (active). For the same compound, the normalized growth (S. cerevisiae deletion strains, locus YLL026W, stronger effect = lower value) was 0.603 (active), the normalized growth (S. cerevisiae deletion strains, locus YLL041C, strain sdh2, stronger effect = lower value) was 0.785 (active) and the normalized growth (S. cerevisiae deletion strains, locus YLR027C, strain aat2, stronger effect = lower value) was 0.664 (active). The normalized growth (S. cerevisiae deletion strains, locus YLR039C, strain RIC1, stronger effect = lower value) was 0.166 (active), the normalized growth (S. cerevisiae deletion strains, locus YLR058C, strain SHM2, stronger effect = lower value) was 0.154 (active) and the normalized growth (S. cerevisiae deletion strains, locus YLR102C, strain apc9, stronger effect = lower value) was 0.464 (active). The normalized growth (S. cerevisiae deletion strains, locus YLR221C, strain rsa3, stronger effect = lower value) was 0.669 (active), the normalized growth (S. cerevisiae deletion strains, locus YLR258W, strain gsy2, stronger effect = lower value) was 0.698 (active) and the normalized growth (S. cerevisiae deletion strains, locus YLR262C, strain YPT6 (second series), stronger effect = lower value) was 0.403 (active). The normalized growth (S. cerevisiae deletion strains, locus YLR262C, strain YPT6, stronger effect = lower value) was 0.133 (active), the normalized growth (S. cerevisiae deletion strains, locus YLR268W, strain sec22, stronger effect = lower value) was 0.158 (active) and the normalized growth (S. cerevisiae deletion strains, locus YLR320W, strain mms22, stronger effect = lower value) was 0.696 (active). The normalized growth (S. cerevisiae deletion strains, locus YLR330W, strain CHS5, stronger effect = lower value) was 0.811 (active), the normalized growth (S. cerevisiae deletion strains, locus YLR342W, strain FKS1 (second series), stronger effect = lower value) was 0.311 (active) and the normalized growth (S. cerevisiae deletion strains, locus YLR342W, strain FKS1, stronger effect = lower value) was 0.862 (active). For the same compound, the normalized growth (S. cerevisiae deletion strains, locus YLR357W, strain rsc2, stronger effect = lower value) was 0.522 (active), the normalized growth (S. cerevisiae deletion strains, locus YLR370C, strain arc18, stronger effect = lower value) was 0.313 (active) and the normalized growth (S. cerevisiae deletion strains, locus YLR371W, strain rom2, stronger effect = lower value) was 0.188 (active). The normalized growth (S. cerevisiae deletion strains, locus YLR384C, strain iki3, stronger effect = lower value) was 0.804 (active), the normalized growth (S. cerevisiae deletion strains, locus YLR418C, strain cdc73, stronger effect = lower value) was 0.175 (active) and the normalized growth (S. cerevisiae deletion strains, locus YML016C, strain PPZ1, stronger effect = lower value) was 0.224 (active). The normalized growth (S. cerevisiae deletion strains, locus YML032C, strain rad52, stronger effect = lower value) was 0.313 (active), the normalized growth (S. cerevisiae deletion strains, locus YML120C, strain ndi1, stronger effect = lower value) was 0.695 (active) and the normalized growth (S. cerevisiae deletion strains, locus YML124C, strain tub3, stronger effect = lower value) was 0.304 (active). The normalized growth (S. cerevisiae deletion strains, locus YMR058W, strain fet3, stronger effect = lower value) was 0.0708 (active), the normalized growth (S. cerevisiae deletion strains, locus YMR078C, strain ctf18, stronger effect = lower value) was 0.462 (active) and the normalized growth (S. cerevisiae deletion strains, locus YMR125W, strain sto1, stronger effect = lower value) was 0.87 (active). The normalized growth (S. cerevisiae deletion strains, locus YMR129W, stronger effect = lower value) was 0.802 (active), the normalized growth (S. cerevisiae deletion strains, locus YMR205C, strain PFK2, stronger effect = lower value) was 0.675 (active) and the normalized growth (S. cerevisiae deletion strains, locus YMR223W, strain ubp8, stronger effect = lower value) was 0.271 (active). For the same compound, the normalized growth (S. cerevisiae deletion strains, locus YMR231W, strain pep5, stronger effect = lower value) was 0.179 (active), the normalized growth (S. cerevisiae deletion strains, locus YMR263W, strain SAP30, stronger effect = lower value) was 0.221 (active) and the normalized growth (S. cerevisiae deletion strains, locus YMR307W, strain GAS1, stronger effect = lower value) was 0.172 (active). The normalized growth (S. cerevisiae deletion strains, locus YNL067W, strain RPL9B, stronger effect = lower value) was 0.289 (active), the normalized growth (S. cerevisiae deletion strains, locus YNL071W, strain lat1, stronger effect = lower value) was 0.757 (active) and the normalized growth (S. cerevisiae deletion strains, locus YNL128W, strain TEP1, stronger effect = lower value) was 0.234 (active). For the same compound, the normalized growth (S. cerevisiae deletion strains, locus YNL153C, strain GIM3, stronger effect = lower value) was 0.468 (active), the normalized growth (S. cerevisiae deletion strains, locus YNL209W, strain ssb2, stronger effect = lower value) was 0.583 (active) and the normalized growth (S. cerevisiae deletion strains, locus YNL233W, strain BNI4, stronger effect = lower value) was 0.394 (active). For the same compound, the normalized growth (S. cerevisiae deletion strains, locus YNL248C, strain rpa49, stronger effect = lower value) was 0.765 (active), the normalized growth (S. cerevisiae deletion strains, locus YNL250W, strain rad50, stronger effect = lower value) was 0.269 (active) and the normalized growth (S. cerevisiae deletion strains, locus YNL271C, strain bni1, stronger effect = lower value) was 0.3 (active). For the same compound, the normalized growth (S. cerevisiae deletion strains, locus YNL298W, strain CLA4, stronger effect = lower value) was 0.345 (active), the normalized growth (S. cerevisiae deletion strains, locus YNL307C, strain MCK1, stronger effect = lower value) was 0.124 (active) and the normalized growth (S. cerevisiae deletion strains, locus YNL322C, strain KRE1 (second series), stronger effect = lower value) was 0.547 (active). For the same compound, the normalized growth (S. cerevisiae deletion strains, locus YNL322C, strain KRE1, stronger effect = lower value) was 0.139 (active), the normalized growth (S. cerevisiae deletion strains, locus YNR049C, strain mso1, stronger effect = lower value) was 0.819 (active) and the normalized growth (S. cerevisiae deletion strains, locus YNR052C, strain pop2, stronger effect = lower value) was 0.164 (active). The normalized growth (S. cerevisiae deletion strains, locus YOL006C, strain TOP1, stronger effect = lower value) was 0.153 (active), the normalized growth (S. cerevisiae deletion strains, locus YOL012C, strain htz1) was 0.261 and the normalized growth (S. cerevisiae deletion strains, locus YOL147C, strain pex11, stronger effect = lower value) was 0.32 (active). The normalized growth (S. cerevisiae deletion strains, locus YOR001W, strain rrp6, stronger effect = lower value) was 0.752 (active), the normalized growth (S. cerevisiae deletion strains, locus YOR061W, strain CKA2, stronger effect = lower value) was 0.269 (active) and the normalized growth (S. cerevisiae deletion strains, locus YOR069W, strain VPS5, stronger effect = lower value) was 0.222 (active). For the same compound, the normalized growth (S. cerevisiae deletion strains, locus YOR070C, strain gyp1, stronger effect = lower value) was 0.669 (active), the normalized growth (S. cerevisiae deletion strains, locus YOR080W, strain dia2, stronger effect = lower value) was 0.851 (active) and the normalized growth (S. cerevisiae deletion strains, locus YOR083W, strain WHI5, stronger effect = lower value) was 0.59 (active). For the same compound, the normalized growth (S. cerevisiae deletion strains, locus YOR106W, strain vam3, stronger effect = lower value) was 0.408 (active), the normalized growth (S. cerevisiae deletion strains, locus YOR136W, strain idh2, stronger effect = lower value) was 0.263 (active) and the normalized growth (S. cerevisiae deletion strains, locus YOR144C, strain elg1, stronger effect = lower value) was 0.461 (active). For the same compound, the normalized growth (S. cerevisiae deletion strains, locus YOR184W, strain ser1, stronger effect = lower value) was 0.25 (active), the normalized growth (S. cerevisiae deletion strains, locus YOR265W, strain rbl2, stronger effect = lower value) was 0.769 (active) and the normalized growth (S. cerevisiae deletion strains, locus YOR270C, strain vph1, stronger effect = lower value) was 0.405 (active). For the same compound, the normalized growth (S. cerevisiae deletion strains, locus YOR290C, strain snf2, stronger effect = lower value) was 0.927, the normalized growth (S. cerevisiae deletion strains, locus YOR316C, strain cot1, stronger effect = lower value) was 0.356 (active) and the normalized growth (S. cerevisiae deletion strains, locus YPL051W, strain arl3, stronger effect = lower value) was 0.207 (active). The normalized growth (S. cerevisiae deletion strains, locus YPL055C, strain LGE1, stronger effect = lower value) was 0.169 (active), the normalized growth (S. cerevisiae deletion strains, locus YPL078C, strain atp4, stronger effect = lower value) was 0.707 (active) and the normalized growth (S. cerevisiae deletion strains, locus YPL106C, strain sse1, stronger effect = lower value) was 1.01. The normalized growth (S. cerevisiae deletion strains, locus YPL240C, strain hsp82, stronger effect = lower value) was 0.731 (active), the normalized growth (S. cerevisiae deletion strains, locus YPL241C, strain CIN2, stronger effect = lower value) was 0.271 (active) and the normalized growth (S. cerevisiae deletion strains, locus YPR119W, strain clb2, stronger effect = lower value) was 0.433 (active). For the same compound, the normalized growth (S. cerevisiae deletion strains, locus YPR141C, strain kar3, stronger effect = lower value) was 0.418 (active), the normalized growth (S. cerevisiae deletion strains, locus YPR163C, strain tif3, stronger effect = lower value) was 0.441 (active) and the normalized growth (S. cerevisiae deletion strains, locus YPR167C, strain met16, stronger effect = lower value) was 0.387 (active). For the same compound, the normalized growth (S. cerevisiae deletion strains, strain wtn01, stronger effect = lower value) was 0.254 (active) and the normalized growth (S. cerevisiae strains, strain wild type, stronger effect = lower value) was 0.13 (active).
